Records with an inconclusive call do not appear. Calls of active or inactive are those of the source. Unless noted, calls follow the shape of the dose curve; as a rule, active = well fitted curve in the direction sought with a large enough effect in the repeat runs; inconclusive = weak or mixed curves; inactive = no such curve, though single readings can be large; an effect the other way counts as inactive or inconclusive.

The values below come from PubChem BioAssay (Tox21).

Assay [1] can be described thus: qHTS assay to identify aromatase inhibitors - cell viability counter screen (AID 743084).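 Also: cells stimulated with testosterone during compound exposure; nearly all actives have a fitted effect of over 55% in size.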 Also: potency is read from the fitted curve at half-maximal effect. For orientation: Quantitative high-throughput screening tests each substance at several concentrations.
Assay [2] concerns the target Aryl hydrocarbon receptor (Homo sapiens) (UniProt P35869). The assay is described as follows: qHTS assay to identify small molecule that activate the aryl hydrocarbon receptor (AhR) signaling pathway (AID 743085). Also: nearly all actives have a fitted effect of over 15% in size. Also: potency is read from the fitted curve at half-maximal effect.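 As to activation: HG2L7.5c1 human HepG2 liver cells with stably integrated DRE-driven firefly reporter; series mostly up to about 70 µM.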 Summed up:
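24 h compound exposure, 37C, HepG2-derived HG2L7.5c1 cells with DRE-responsive luciferase. Readouts: fluorescence viability, then luminescence at room temperature after 30 min.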

Assay [3] in a line: qHTS assay to identify small molecule that activate the aryl hydrocarbon receptor (AhR) signaling pathway - cell viability counter screen (AID 743086). Also: nearly all actives have a fitted effect of over 45% in size. Also: potency is read from the fitted curve at half-maximal effect. Summed up: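 HepG2-AhR-luc (HG2L7.5c1) cells, 4000/well, were preincubated 5 h at 37C, exposed to compound in qHTS format for 24 hr at 37C, then given CellTiter-Fluor for 30 min; viability was read as fluorescence in the reporter wells.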

Assay [4] concerns the target Peroxisome proliferator-activated receptor gamma (Homo sapiens) (UniProt P37231). The experiment in a line: qHTS assay to identify small molecule agonists of the peroxisome proliferator-activated receptor gamma (PPARg) signaling pathway (AID 743094; active = well fitted activation curve with a large enough effect in the signal ratio in the repeat runs, not every such curve was filed as active; the % refers to the signal ratio). Summed up:
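Compounds dissolved in DMSO were added to PPARg UAS-bla HEK293H cells for 17 h at 37C, and reporter expression was quantified by fluorescence intensity after 1 h with LiveBLAzer B/G FRET substrate.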

The nature of assay [5]: qHTS assay for small molecule agonists of the antioxidant response element (ARE) signaling pathway - cell viability counter screen (AID 743203; calls by dose curve; also: nearly all actives have a fitted effect of over 55% in size). The essentials: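 Following 16 hrs of compound treatment at 37C, HepG2 cells with an ARE-controlled beta-lactamase gene were lysed with CellTiter-Glo. Luminescence was read after 30 min at room temperature.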
Assay [6] is described as follows: qHTS assay for small molecule activators of the heat shock response signaling pathway - cell viability counter screen (AID 743209). Also: nearly all actives have a fitted effect of over 50% in size. The essentials:
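Readout: CellTiter-Glo luminescence, 30 min at room temperature. System: HSE-bla HeLa cells, 1500/well, plated overnight. Treatment: compounds in DMSO, 5 h at 37 C.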

Assay [7] in a line: qHTS assay for small molecule activators of the heat shock response signaling pathway (AID 743210; active = well fitted activation curve with a large enough effect in the signal ratio in the repeat runs, with a control signal flat, not every such curve was filed as active; the % refers to the signal ratio;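 also: HeLa cells with beta-lactamase reporter driven by heat shock elements; series mostly up to about 63 µM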). Summed up:
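Reporter gene assay: HeLa cells stably bearing an HSE-bla construct, compound treatment 5 h at 37 C, LiveBLAzer substrate 2.5 h at RT, fluorescence intensity.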

A short description of assay [8]: qHTS assay to identify small molecule agonists of the peroxisome proliferator-activated receptor delta (PPARd) signaling pathway - cell viability counter screen (AID 743211). Also: nearly all actives have a fitted effect of over 55% in size. Also: potency is read from the fitted curve at half-maximal effect. The essentials:
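Luminescent ATP viability assay (CellTiter-Glo, 30 min RT) in UAS-bla HEK293H cells carrying the PPAR delta reporter construct, 3000 cells/well, after a 17 h compound treatment at 37 C.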

In assay [9] the target is Peroxisome proliferator-activated receptor delta (Homo sapiens) (UniProt Q03181). The assay is described as follows: qHTS assay to identify small molecule agonists of the peroxisome proliferator-activated receptor delta (PPARd) signaling pathway (AID 743212; calls by dose curve). The essentials: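 A PPARd-bla HEK293H line with beta-lactamase under an Upstream Activator Sequence is treated with compounds at 37 C. Substrate loading for 2 h at room temperature precedes the fluorescence measurement.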
Sequence of Peroxisome proliferator-activated receptor delta (Homo sapiens) (Q03181 whole entry, looked up): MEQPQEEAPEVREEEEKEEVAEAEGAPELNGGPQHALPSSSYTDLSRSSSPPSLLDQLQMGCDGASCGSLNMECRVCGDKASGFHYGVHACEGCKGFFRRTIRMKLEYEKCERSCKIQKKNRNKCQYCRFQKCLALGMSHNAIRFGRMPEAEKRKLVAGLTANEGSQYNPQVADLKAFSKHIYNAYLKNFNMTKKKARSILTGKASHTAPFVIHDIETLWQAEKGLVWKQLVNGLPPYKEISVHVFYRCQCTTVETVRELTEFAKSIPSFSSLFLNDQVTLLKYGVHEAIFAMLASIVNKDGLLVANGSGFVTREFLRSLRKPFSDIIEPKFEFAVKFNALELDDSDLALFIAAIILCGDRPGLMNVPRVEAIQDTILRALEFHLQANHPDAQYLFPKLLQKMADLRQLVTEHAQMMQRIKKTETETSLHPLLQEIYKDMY

Assay [10] in a line: qHTS assay to identify small molecule antagonists of the peroxisome proliferator-activated receptor delta (PPARd) signaling pathway - cell viability counter screen (AID 743213). Also: nearly all actives have a fitted effect of over 50% in size. Summed up:
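CellTiter-Glo was added to PPARd-bla HEK293H wells following 17 h compound treatment in the presence of 300 nM L165041. Luminescence was recorded after 30 min at room temperature.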

Assay [11] concerns the target Peroxisome proliferator-activated receptor delta (Homo sapiens) (UniProt Q03181). The experiment in a line: qHTS assay to identify small molecule antagonists of the peroxisome proliferator-activated receptor delta (PPARd) signaling pathway (AID 743215; active = well fitted inhibition curve with a large enough effect in the signal ratio in the repeat runs, not every such curve was filed as active; the % refers to the signal ratio;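 also: cells stimulated with agonist L165041 at 300 nM final during compound exposure; series mostly up to about 62 µM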). Summed up: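 HEK293H UAS-bla, PPARd; agonist L165041 300 nM final with cpd in DMSO; 37 C 17 h; FRET substrate, RT 2 h; fluorescence intensity.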

A short description of assay [12]: qHTS assay to identify small molecule antagonists of the farnesoid-X-receptor (FXR) signaling pathway - cell viability counter screen (AID 743221; active = well fitted cell-killing curve with a large enough effect in the repeat runs, not every such curve was filed as active; also: nearly all actives have a fitted effect of over 50% in size). The essentials:
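In GeneBLAzer FXR-UAS-bla HEK 293T cells stimulated with 50 uM chenodeoxycholic acid (final), compounds acted for 16 h at 37 C. Viability was assessed afterwards by CellTiter-Glo luminescence.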

Assay [13] has as its target Vitamin D3 receptor (Homo sapiens) (UniProt P11473). The experiment in a line: qHTS assay to identify small molecule agonists of the vitamin D receptor (VDR) signaling pathway (AID 743222; calls by dose curve). Summed up: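 In VDR-bla cells, compound-induced beta-lactamase expression is quantified by FRET substrate fluorescence. Treatment lasts 16 h at 37C; substrate develops 2 h at room temperature.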

The target is the same in assay [14]. The assay is described as follows: qHTS assay to identify small molecule antagonists of the vitamin D receptor (VDR) signaling pathway (AID 743223; active = well fitted inhibition curve with a large enough effect in the signal ratio in the repeat runs, not every such curve was filed as active; the % refers to the signal ratio). Summed up: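 Agonist 1alpha,25-dihydroxyvitamin D3 (3 nM in well) was added with each compound to VDR-bla cells preincubated 4 h. Cells stood 16 h at 37C, then FRET substrate 2 h at room temperature; fluorescence intensity recorded.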

The nature of assay [15]: qHTS assay to identify small molecule antagonists of the peroxisome proliferator-activated receptor gamma (PPARg) signaling pathway - cell viability counter screen (AID 743194). Also: nearly all actives have a fitted effect of over 55% in size. Summed up:
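PPARg-UAS-bla HEK293H cells were plated, rested 5 h at 37 C, then treated with compounds plus rosiglitazone (50 nM final) for 17 h at 37 C; viability was then read by CellTiter-Glo luminescence after 30 min at room temperature.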

Assay [16] is described as follows: qHTS assay for small molecule agonists of the antioxidant response element (ARE) signaling pathway (AID 743202; active = well fitted activation curve with a large enough effect in the signal ratio in the repeat runs, not every such curve was filed as active; the % refers to the signal ratio; also: potency is read from the fitted curve at half-maximal effect). The essentials:
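Compounds delivered in DMSO to ARE-bla HepG2 cells (2,000 cells/well, pre-incubated 5 h) and left 16 h at 37 C. LiveBLAzer B/G FRET substrate then added for 2 h at RT before fluorescence reading.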

A short description of assay [17]: qHTS assay to identify small molecule agonists of the farnesoid-X-receptor (FXR) signaling pathway - cell viability counter screen (AID 743218). Also: nearly all actives have a fitted effect of over 45% in size. Summed up:
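Parallel cytotoxicity test: compound-treated (16 h, 37 C) HEK 293T FXR-bla reporter cells were lysed with CellTiter-Glo and luminescence recorded.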

Assay [18] has as its target Bile acid receptor (Homo sapiens) (UniProt Q96RI1). The assay is described as follows: qHTS assay to identify small molecule antagonists of the farnesoid-X-receptor (FXR) signaling pathway (AID 743217; active = well fitted inhibition curve with a large enough effect in the signal ratio in the repeat runs, not every such curve was filed as active; the % refers to the signal ratio). Summed up:
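GeneBLAzer FXR-UAS-bla HEK 293T, CDCA-stimulated (50 uM final). Compound treatment 16 h, 37 °C. Detection: beta-lactamase cleavage of B/G FRET substrate, fluorescence.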

For assay [19] the target is unchanged. The assay is described as follows: qHTS assay to identify small molecule agonists of the farnesoid-X-receptor (FXR) signaling pathway (AID 743220; active = well fitted activation curve with a large enough effect in the signal ratio in the repeat runs, not every such curve was filed as active; the % refers to the signal ratio). Summed up:
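Beta-lactamase reporter under UAS control in GeneBLAzer FXR HEK 293T cells (5000/well) measured with LiveBLAzer FRET substrate after 2 h at room temperature. Compound exposure lasted 16 h at 37C.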

Sequence of Vitamin D3 receptor (Homo sapiens) (P11473 whole entry, looked up): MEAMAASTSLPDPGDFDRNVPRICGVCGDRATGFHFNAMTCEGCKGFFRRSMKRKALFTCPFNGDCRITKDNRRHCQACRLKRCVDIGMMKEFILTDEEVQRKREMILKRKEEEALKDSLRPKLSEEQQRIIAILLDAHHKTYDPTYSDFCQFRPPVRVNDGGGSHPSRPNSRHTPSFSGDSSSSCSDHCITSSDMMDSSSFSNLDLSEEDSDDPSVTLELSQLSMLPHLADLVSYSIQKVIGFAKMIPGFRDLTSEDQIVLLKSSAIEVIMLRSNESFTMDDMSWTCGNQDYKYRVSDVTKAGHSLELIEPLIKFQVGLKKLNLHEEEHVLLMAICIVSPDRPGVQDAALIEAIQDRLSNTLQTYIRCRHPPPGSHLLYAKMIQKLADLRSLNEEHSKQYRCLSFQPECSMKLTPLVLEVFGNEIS
Sequence of Aryl hydrocarbon receptor (Homo sapiens) (P35869 whole entry, looked up): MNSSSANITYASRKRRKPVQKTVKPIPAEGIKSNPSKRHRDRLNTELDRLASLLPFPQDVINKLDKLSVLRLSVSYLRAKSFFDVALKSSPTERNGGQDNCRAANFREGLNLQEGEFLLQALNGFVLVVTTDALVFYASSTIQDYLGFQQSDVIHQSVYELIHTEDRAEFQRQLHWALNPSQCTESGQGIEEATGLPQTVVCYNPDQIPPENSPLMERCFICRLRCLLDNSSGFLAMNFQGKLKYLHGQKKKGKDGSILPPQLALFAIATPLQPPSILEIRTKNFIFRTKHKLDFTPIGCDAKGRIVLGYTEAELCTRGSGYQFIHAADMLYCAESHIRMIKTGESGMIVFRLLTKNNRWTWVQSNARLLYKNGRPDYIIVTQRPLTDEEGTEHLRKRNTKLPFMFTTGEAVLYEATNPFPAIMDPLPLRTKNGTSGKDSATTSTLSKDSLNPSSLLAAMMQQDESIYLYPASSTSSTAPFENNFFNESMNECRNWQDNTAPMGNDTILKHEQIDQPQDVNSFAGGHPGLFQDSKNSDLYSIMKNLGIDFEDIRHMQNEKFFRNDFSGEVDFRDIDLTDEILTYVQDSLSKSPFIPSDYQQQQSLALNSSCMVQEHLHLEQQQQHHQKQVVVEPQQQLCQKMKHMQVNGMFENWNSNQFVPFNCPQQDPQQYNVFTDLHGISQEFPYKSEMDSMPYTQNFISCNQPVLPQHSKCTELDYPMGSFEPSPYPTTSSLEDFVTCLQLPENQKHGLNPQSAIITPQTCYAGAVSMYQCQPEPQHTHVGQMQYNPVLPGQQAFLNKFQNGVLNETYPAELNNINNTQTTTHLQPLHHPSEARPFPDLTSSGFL
Sequence of Bile acid receptor (Homo sapiens) (Q96RI1 whole entry, looked up): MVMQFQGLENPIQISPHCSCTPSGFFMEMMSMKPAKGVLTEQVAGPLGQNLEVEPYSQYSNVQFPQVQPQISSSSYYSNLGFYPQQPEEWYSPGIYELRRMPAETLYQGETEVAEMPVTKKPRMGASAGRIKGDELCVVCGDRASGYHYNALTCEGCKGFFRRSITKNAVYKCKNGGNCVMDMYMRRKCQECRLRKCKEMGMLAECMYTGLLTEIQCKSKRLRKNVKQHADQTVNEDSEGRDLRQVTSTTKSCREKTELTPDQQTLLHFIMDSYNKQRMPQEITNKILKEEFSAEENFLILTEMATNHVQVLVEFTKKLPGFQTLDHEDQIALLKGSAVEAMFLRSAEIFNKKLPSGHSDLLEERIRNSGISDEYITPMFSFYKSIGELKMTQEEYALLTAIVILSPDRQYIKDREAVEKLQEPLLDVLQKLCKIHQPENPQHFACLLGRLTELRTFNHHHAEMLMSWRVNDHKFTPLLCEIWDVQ
Sequence of Peroxisome proliferator-activated receptor gamma (Homo sapiens) (P37231 whole entry, looked up): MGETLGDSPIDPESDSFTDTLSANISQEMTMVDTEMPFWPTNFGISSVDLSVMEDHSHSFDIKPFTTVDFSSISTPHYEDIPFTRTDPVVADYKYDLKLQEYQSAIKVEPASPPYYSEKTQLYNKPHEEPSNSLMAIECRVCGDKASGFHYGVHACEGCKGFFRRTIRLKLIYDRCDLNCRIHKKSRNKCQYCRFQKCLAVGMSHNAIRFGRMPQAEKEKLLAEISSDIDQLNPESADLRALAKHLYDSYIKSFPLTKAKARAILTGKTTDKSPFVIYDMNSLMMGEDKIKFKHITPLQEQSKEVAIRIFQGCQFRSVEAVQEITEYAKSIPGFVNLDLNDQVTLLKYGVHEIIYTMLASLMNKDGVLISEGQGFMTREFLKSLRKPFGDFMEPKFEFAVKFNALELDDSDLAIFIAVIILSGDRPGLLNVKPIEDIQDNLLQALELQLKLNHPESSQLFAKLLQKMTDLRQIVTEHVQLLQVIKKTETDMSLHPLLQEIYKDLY

Turning to `Nc1ccc(N)c2c1C(=O)c1ccccc1C2=O`, the Potency was 17.2 µM (active) in assay [1], 6.11 µM (active) in assay [2] and 21.7 µM (active) in [3]. Further, the Potency entry in assay [4], in assay [5], in assay [6], in assay [7], in assay [8] and in [9] was “inactive” each time. Also, the Potency result in assay [10], in [11], in assay [12] and in [13] was “inactive” each time. In addition, the result in assay [14] was inactive.
For the compound `CCOC(=O)c1cccnc1`, the Potency result in assay [1], in assay [2], in assay [3], in [4], in [15] and in assay [16] was “inactive” each time. Further, the Potency result in assay [5], in [7], in assay [8], in assay [9], in assay [10] and in assay [11] was “inactive” throughout. Besides, the Potency entry in [12] is “inactive”.
In the case of `CC(=O)[O][Al]`, the Potency result in [1], in [2], in [3], in assay [15], in assay [16] and in assay [5] was “inactive” in each case. For the same compound, the Potency result in assay [6], in assay [10], in assay [17] and in assay [12] was “inactive” each time.
With `CCNc1cc(O)ccc1C`, the Potency entry in [1], in [3], in assay [15], in [5], in assay [6] and in [7] was “inactive” each time. Further, the Potency entry in assay [8], in [9], in [10], in [11], in assay [18] and in assay [17] was “inactive” each time. Besides, the Potency result in [19], in assay [12] and in assay [13] was “inactive” each time. For the same compound, the Potency in assay [2] is 30.3 µM (active).
Take `O=C(O)c1ccco1`: the Potency result in assay [1], in [2], in [3], in [4], in assay [16] and in assay [5] was “inactive” throughout. Moreover, the Potency result in assay [6], in [7], in assay [10], in [17], in assay [12] and in assay [13] was “inactive” in each case. In assay [14], the call was inactive.
`CCN(CC)c1ccc2c(-c3ccccc3C(=O)O)c3ccc(=[N+](CC)CC)cc-3oc2c1`: the Potency was 8.63 µM (active) in assay [1] and 9.69 µM (active) in [3]. The Potency entry in assay [2], in [4], in assay [15], in [5], in assay [7] and in assay [8] was “inactive” in each case. The Potency entry in assay [10], in assay [18], in assay [12] and in [13] was “inactive” in each case.
In the case of `COc1cc(C(=O)OCCCN2CCCN(CCCOC(=O)c3cc(OC)c(OC)c(OC)c3)CC2)cc(OC)c1OC`, the Potency in assay [1] was 8.41 µM (active); in assay [16], 11.9 µM (active). The Potency entry in [2], in [3], in [15], in assay [5], in [6] and in assay [7] was “inactive” each time. Further, the Potency result in assay [8], in [11], in assay [12] and in assay [13] was “inactive” in each case.
In the case of `CCOC(=O)COC(=O)c1cc(Oc2ccc(C(F)(F)F)cc2Cl)ccc1[N+](=O)[O-]`, the Potency entry in [1], in assay [2], in assay [3], in assay [4], in assay [5] and in assay [8] was “inactive” each time. Also, the Potency entry in assay [10], in [18], in assay [17], in assay [12] and in [13] was “inactive” throughout. Moreover, in assay [14], the call was inactive.
In the case of `C/C=C/C=C/CO`, the Potency entry in [1], in assay [2], in [3], in assay [4], in [5] and in assay [6] was “inactive” each time. In addition, the Potency entry in assay [7], in assay [8], in [9], in assay [10], in assay [11] and in [18] was “inactive” in each case. Further, the Potency entry in assay [19], in [12] and in [13] was “inactive” throughout.
Regarding `CC1=CC=C(C(C)C)CC1`, the Potency entry in assay [1], in [2], in assay [3], in [4], in [16] and in assay [5] was “inactive” throughout. For the same compound, the Potency entry in assay [6], in assay [7], in assay [10], in assay [17] and in [12] was “inactive” in each case.
Regarding `CC(C)=CCC/C(C)=C/CC/C(C)=C/CO`, the Potency result in assay [1], in assay [2], in assay [3], in assay [4], in assay [15] and in assay [5] was “inactive” throughout. The Potency entry in assay [10], in assay [11], in [17], in [12] and in assay [13] was “inactive” throughout. For the same compound, in [8], the Potency is 38.9 µM (active). Besides, the call in assay [14] was inactive.
Turning to `O=C(O)C(S)C(S)C(=O)O` (centres undefined), the Potency entry in assay [1], in assay [2], in assay [3], in assay [15], in assay [5] and in assay [6] was “inactive” each time. The Potency result in assay [8], in [9], in [10], in assay [11], in [18] and in [19] was “inactive” in each case. The Potency result in [12] and in assay [13] was “inactive” in each case. In addition, the compound was classed as inactive in assay [14].
In the case of `CCCCCCCCCOS(=O)(=O)O`, the Potency entry in assay [1], in assay [2], in assay [3], in assay [4], in assay [5] and in [6] was “inactive” in each case. Moreover, the Potency result in assay [7], in assay [8], in assay [10], in [11], in assay [17] and in assay [12] was “inactive” throughout. In addition, the Potency result in [13] is “inactive”.
